The campaign covered roughly 330,000 compounds. About 4,100 (1.2%) were called active. Inconclusive results (about 2%) are left out. The entries come from a sample that favours actives as a whole. A number with no mark means an inactive call. Rule for the calls: active = max response of -50% or lower; inconclusive = between -30% and -50%; inactive = -30% or higher.
The molecules below were run against Phosphatidylinositol 5-phosphate 4-kinase type-2 alpha (Homo sapiens) (UniProt P48426) (assay: qHTS for Inhibitors of phosphatidylinositol 5-phosphate 4-kinase (PI5P4K)). Settings: PI5P4Kalpha enzyme, ADP-Glo luminescence, 60 min; hits give low values.
Chain of Phosphatidylinositol 5-phosphate 4-kinase type-2 alpha (Homo sapiens) (P48426 whole entry, looked up): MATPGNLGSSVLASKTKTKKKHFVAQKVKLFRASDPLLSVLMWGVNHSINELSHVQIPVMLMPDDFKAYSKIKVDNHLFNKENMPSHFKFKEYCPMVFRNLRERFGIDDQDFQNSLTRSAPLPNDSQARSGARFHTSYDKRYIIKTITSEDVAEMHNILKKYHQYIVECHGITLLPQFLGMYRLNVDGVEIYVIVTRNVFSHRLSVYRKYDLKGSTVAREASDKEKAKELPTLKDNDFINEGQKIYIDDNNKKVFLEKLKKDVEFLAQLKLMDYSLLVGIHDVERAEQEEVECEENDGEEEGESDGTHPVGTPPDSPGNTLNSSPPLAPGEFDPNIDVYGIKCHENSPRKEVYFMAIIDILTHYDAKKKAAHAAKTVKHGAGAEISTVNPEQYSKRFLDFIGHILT
Method in brief: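 Reactions run in 0.038 M HEPES pH 7.4, 0.28 mM EGTA, 0.1% CHAPS and 5% DMSO, with PI5P4Kalpha, substrate, compound and 5 microM ATP final, one hour at room temperature. Readout is ADP-Glo luminescence.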
Molecule `COc1cccc(-c2cc3nc(NCc4ccccc4OC)n(C)c(=O)c3s2)c1` has a max response of 21.3%. `FC(F)(F)C1CCCN(c2nsc3ccccc23)C1` (stereo not drawn) was tested, and the max response was -91.2% (active). In the case of `O=CNc1cc(-c2ccc(C(=O)N3CCOCC3)cc2)cn2c(-c3ccc(F)cc3)cnc12`, the max response is reported as -15.7%. `O=S1(=O)C[C@@H](N2CCN(CCO)CC2)[C@H](COCc2ccccc2)N1` showed a max response of -1.64%. With `O=C(c1ccc(C(F)(F)F)cc1)N1CCC(=O)N([C@H](COCc2ccccc2)Cc2ccccc2)CC1` the max response was 5.29%. For `CC(CNC(=O)c1ccc(Br)o1)NC(=O)c1ccc(Br)o1` (stereo not drawn), the max response was -54.6% (active). `OC(c1ccc(F)cc1)c1ncc(-c2cccc(C(F)(F)F)c2)[nH]1` (stereo not drawn) gave a max response of 16.6%. With `CCOC(=O)[C@]12CCC=C1N(Cc1cccc3ccccc13)C(=O)[C@H](CC(=O)NCc1cccc(C(F)(F)F)c1)C2` the max response was 11%. In the case of `S=c1[nH]nc(COc2ccccc2)n1-c1ccccc1`, the max response is reported as 2.36%. With `COC(=O)[C@]12CCCCC=C1N(Cc1ccc3c(c1)OCO3)C(=O)[C@H](CC(=O)NCc1cccs1)C2` the max response was 1.05%. `CC(C)Cn1c(SCC(=O)Nc2ccc(Cl)cc2F)nc(O)cc1=O` was tested, and the max response was 3.57%. For `OC(c1cc(Cl)cc(Cl)c1)c1ncc(-c2ccccc2C(F)(F)F)[nH]1` (stereo not drawn), the max response was 14.3%. Work on `CCOc1ccc(NC(=O)CCNC(=O)c2ccc(Br)cc2)cc1` yielded a max response of -0.675%. With `CC(OC(=O)CNC(=O)c1ccc(Cl)c([N+](=O)[O-])c1)C(=O)NCc1ccco1` (stereo not drawn) the max response was -12%. `CCCc1ccc(C(O)c2ncc(-c3cccc(OC)c3)[nH]2)cc1` (stereo not drawn) showed a max response of 14%. For `C#Cc1ccc(NC(=O)C2(C)CCN2C(=O)Cc2ccc(-c3ccccc3)cc2)cc1` (stereo not drawn), the max response was 26.3%. In the case of `CC(C)(C)C1C/C(=C/c2ccco2)C(=O)/C(=C/c2ccco2)C1` (stereo not drawn), the max response is reported as -12.4%. Molecule `c1ccc(-c2cc(-c3ccccc3)[nH]n2)cc1` has a max response of -6.2%. `CC(=O)c1cccc(-c2cnc3c(NC=O)cc(-c4cccc(C(=O)N(C)C)c4)cn23)c1` showed a max response of -9.37%. With `O=[N+]([O-])c1cc(Cl)cc(/C=N/NC(=S)Nc2cc(S(=O)(=O)N3CCOCC3)ccc2Cl)c1O` the max response was -78.8% (active). `O=C(OCc1ccccc1)N1CCC2CC1c1ccc(-c3ccc4c(c3)OCO4)cc12` (stereo not drawn) gave a max response of 14.4%. Molecule `CC1(C(=O)NS(=O)(=O)c2ccc(C#N)cc2)CCN1C(=O)CC1CCCC1` (stereo not drawn) has a max response of 0.461%. For `CCS(=O)(=O)C1=NSC2=NC(=O)/C(=C\c3ccc(OS(=O)(=O)c4ccccc4)cc3)C(=N)N21`, the max response was -73.6% (active). `CCc1nc2ccc(C(=O)N(C)CCN(C)C)cn2c1N(CC)CCOC` showed a max response of 2.65%. Molecule `C=CCOc1cccc(C2C(C(=O)c3ccc(C)o3)=C(O)C(=O)N2CCN2CCOCC2)c1` (stereo not drawn) has a max response of 2.35%. Molecule `CC(C)Nc1nc(NCCOc2ccccc2Cl)c2sccc2n1` has a max response of -24.4%. `Oc1[nH]c2ccc(Br)cc2c1N=Nc1nn[nH]n1` was tested, and the max response was -58.4% (active). `Cc1ccc(CNC(=O)c2cccc3c2C(=O)c2ccc(N4CCC(C)CC4)cc2S3(=O)=O)cc1` was tested, and the max response was -1.75%. For `COCOc1cccc(CN2CCC(C)(Oc3ccc(SC)cc3)C2)c1` (stereo not drawn), the max response was 9.73%. In the case of `COc1cccc(C(=O)Nc2nc3ccc(S(C)(=O)=O)cc3s2)c1`, the max response is reported as -58.6% (active). `C[C@H]1CN([C@@H](C)CO)C(=O)c2cc(Br)cnc2O[C@H]1CN(C)S(=O)(=O)c1cccs1` showed a max response of 6.03%. Molecule `CCc1nc2c(OCCOc3ccccc3)cccn2c1N(C)C(=O)c1cccs1` has a max response of -2.92%. `O=C(Nc1ccccc1)c1ccccc1Br` showed a max response of 2.77%. In the case of `C=CCNC(=O)CSc1nc2sc(C)c(C)c2c(=O)[nH]1`, the max response is reported as -2.42%. `CCC1(C)Cc2c(sc3[nH]c(=S)n(Cc4ccccc4)c(=O)c23)CO1` (stereo not drawn) was tested, and the max response was -15.7%. With `CC1(C(=O)NS(=O)(=O)c2ccccc2)CCN1C(=O)C1CCCCC1` (stereo not drawn) the max response was 0.69%. For `COc1ccc(-n2nnnc2-c2nc3ccccc3s2)cc1`, the max response was 11.9%. For `Cc1ccc(Cc2c(-c3ccc(Cl)cc3)nc3c4ccccc4ccn23)cc1`, the max response was 19.7%. `COC(=O)c1ccc2nc(-c3ccc(F)cc3)c(Cc3ccc(C)cc3)n2c1` was tested, and the max response was 0.932%. For `O=C(NC1=CC(=O)c2ccccc2C1=O)c1ccccc1`, the max response was -2.02%. Molecule `CCC(CC)C(C(=O)NC1CCCC1)N1CCN(c2cc(C)nc3ccccc23)CC1` (stereo not drawn) has a max response of -1.13%. `C#CCOCCOCCOCCNc1nc(N2CCN(C(=O)[C@H](C(C)C)n3cc(CCO)nn3)CC2)nc(N2CCN(C(=O)[C@H]([C@@H](C)CC)n3cc(CCCN=C(N)N)nn3)CC2)n1` gave a max response of -3.39%. In the case of `COc1ccc(-c2cc(C(=O)N(C)Cc3ccccc3)c3ccccc3n2)cc1`, the max response is reported as 15.4%. For `CCc1nc2ccc(C(=O)NC3CCN(Cc4ccccc4)CC3)cn2c1N(CC)CCOC`, the max response was -1.84%. For `COC(=O)c1sc(NC(=O)COC(=O)C2CCC2)c(C(=O)OC)c1C`, the max response was 16.3%. `C=CCC[C@H](CCCCC)OC(=O)/C=C/[C@H](O)[C@@H](O)C[C@@H](O)CC=C` showed a max response of 17.1%. With `COc1ccc2[nH]c(=S)cc(C)c2c1` the max response was -9.52%. In the case of `CC(C)Cc1ccc(-c2cc3nc(NCc4cccc(Cl)c4)ccn3n2)cc1`, the max response is reported as 47.1%. `CCCCCCn1c(=O)n2n(c1=O)C[C@]1(OC(=O)NCc3ccc(OC)c(OC)c3)CN(S(=O)(=O)c3ccc(C)cc3)C[C@]1(O)C2` gave a max response of 3.29%. For `NC(=O)c1c(NC(=O)CSc2nnc(-c3ccco3)n2N)sc2c1CCCC2`, the max response was -79.7% (active). `Cc1cccc(-c2cnc(C(O)c3ccc4ccccc4c3)[nH]2)c1` (stereo not drawn) showed a max response of -4.33%. `O=C(O)c1ccc2c(=O)n3c(nc2c1)/C(=C/c1ccc(Cl)c([N+](=O)[O-])c1)CC3` gave a max response of -16.4%. For `CCOC(=O)CSc1nccc(N(C)C)c1C#N`, the max response was -3.71%. For `COc1ccc(C(=O)N2CCC(C(=O)Nc3ccc(C)cc3)CC2)cc1`, the max response was -67.6% (active). Molecule `OC(c1ccccc1)c1nc(-c2cnc3ccccc3c2)cs1` (stereo not drawn) has a max response of -0.318%. With `CC(=O)c1c(C)[nH]c(C(=O)OCC(=O)Nc2sc3c(c2C#N)CCCC3)c1C` the max response was -6.62%. For `O=C(c1cc2c(s1)CCC2)N1CCN(c2ccccc2)CC1`, the max response was -53% (active). `O=C(NC(=S)Nc1ccc(S(=O)(=O)N2CCOCC2)cc1)c1ccccc1[N+](=O)[O-]` was tested, and the max response was -13.4%. For `CC1(C(=O)Nc2ccc3c(c2)OCCO3)CCN1C(=O)Cc1cc(F)ccc1F` (stereo not drawn), the max response was 2.77%. With `CCC(c1nnnn1-c1ccc2c(c1)OCCO2)N1CCN(c2ccc(C(F)(F)F)cn2)CC1` (stereo not drawn) the max response was -0.412%. With `S=c1[nH]nc(NCCc2ccccc2)s1` the max response was -73.1% (active). `CN1CCN(C(=O)c2ccc(NC(=O)c3ccc(Br)o3)cc2)CC1` gave a max response of -0.458%. With `CCOC(=O)C1=CC[C@@H](c2ccccc2)N(S(=O)(=O)c2ccc(C)cc2)[C@H]1c1ccc(CC)cc1` the max response was 6.84%. With `CC(C)C[C@H]1CNC(=O)C(=O)N1C[C@@H]1CCCN1C[C@H](Cc1ccccc1)N1C[C@H](CC(C)C)N(CC2CCCCCC2)C(=O)C1=O` the max response was -0.689%. Molecule `COc1cc(OC)cc(-c2nnc(SCC(=O)Nc3ccc(C(=O)O)cc3)s2)c1` has a max response of -16.4%. Work on `COc1ccc(-c2cc(NC(C)=O)c3ncc(-c4cc(OC)c(OC)c(OC)c4)n3c2)cn1` yielded a max response of -8.79%. `Cc1ccccc1C1=NC(C(F)(F)F)(C(F)(F)F)c2c(n(-c3ccc(F)cc3)c(=O)[nH]c2=O)N1` was tested, and the max response was -8.19%. `N#Cc1c(-c2ccccc2)cc(-c2ccccc2)nc1SCC(=O)O` showed a max response of -13.7%. Molecule `CCCCC[C@@H]1C=C(C(=O)OCC)[C@H](c2ccccc2)N1S(=O)(=O)c1ccc(C)cc1` has a max response of 8.7%. `S=c1[nH]nc2c3c4c(sc3ncn12)CCCC4` was tested, and the max response was -58.2% (active). For `CCc1nc2c(OCCOc3ccc(F)cc3)cccn2c1N(C)C(=O)c1ccccc1F`, the max response was -7.43%. `CC(C)NC(=O)NC(=O)COC(=O)c1ccc(NC(=O)CC#N)cc1` showed a max response of -8.69%. `CCOC(=O)COc1nc(C)cc(C(F)(F)F)c1C#N` was tested, and the max response was 3.55%. Molecule `Cc1ccccc1-c1csc(C(O)c2cccc(Cl)c2)n1` (stereo not drawn) has a max response of 23.5%. For `O=C1C(Cl)=C(Oc2ccccc2)C(=O)c2ccccc21`, the max response was -95.6% (active). In the case of `COc1ccc(CCCc2nnc(SCc3nc4ccccc4c(=O)[nH]3)n2C)cc1`, the max response is reported as -92.1% (active). `Cc1ccnc(N2CCCC(C(=O)NC3CC3)C2)n1` (stereo not drawn) was tested, and the max response was -0.042%. For `CC(C)[C@H](NC(=O)c1ccccc1F)C(=O)Nc1cccc(S(=O)(=O)N2CCOCC2)c1`, the max response was 0.136%. Molecule `CCCNC(=O)C1(C)CCCN(C(=O)c2oc3ccccc3c2C)C1` (stereo not drawn) has a max response of -7.4%. `O=C(c1ccc(CS(=O)Cc2ccccc2Cl)o1)N1CCN(c2ccccc2)CC1` (stereo not drawn) showed a max response of -2.59%. In the case of `C[C@@H]1C[C@@H]2O[C@H]2/C=C\C=C\C(=O)Cc2c(Cl)c(O)cc(O)c2C(=O)O1`, the max response is reported as -50.5% (active). `COc1cccc2sc(NNC(=O)c3nc4ccccc4s3)nc12` was tested, and the max response was -61.5% (active). Molecule `COc1ccc(C(C(=O)NCc2ccccc2)n2c(=O)c(-c3ccccc3)nc3ccccc32)cc1` (stereo not drawn) has a max response of 7.1%.
% is set by controls: 0 for no effect and ±100 for the full control effect.
Note: value at the top dose of about 77 µM.
